Reference: article PMC5540273 (PLoS ONE, 2017)

Columns and labels:
Conditions in all cases: concentration: 1 μM, replicates: in singlicate; n = 1
[1] = tested on: ULK3
[2] = tested on: T1, VEGFR2
T1 construct: gene KDR

[3] = tested on: T2, VPS34
T2 construct: gene PIK3C3

[4] = tested on: VRK2
[5] = tested on: WEE1
[6] = tested on: WEE2
[7] = tested on: WNK1
[8] = tested on: WNK2
[9] = tested on: WNK3
[10] = tested on: WNK4
[11] = tested on: T3, YANK1
T3 construct: gene STK32A

[12] = tested on: T4, YANK2
T4 construct: gene STK32B

[13] = tested on: T5, YANK3
T5 construct: gene STK32C

[14] = tested on: T6, YES
T6 construct: gene YES1

[15] = tested on: T7, YSK1
T7 construct: gene STK25

[16] = tested on: T8, YSK4
T8 construct: gene MAP3K19

[17] = tested on: ZAK
[18] = tested on: ZAP70
[19] = tested on: T9, p38-alpha
T9 construct: gene MAPK14

[20] = tested on: T10, p38-beta
T10 construct: gene MAPK11
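Further: KINOMEscan kinase panel screen.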

SMILES	%Inh [1] [%]	%Inh [2] [%]	%Inh [3] [%]	%Inh [4] [%]	%Inh [5] [%]	%Inh [6] [%]	%Inh [7] [%]	%Inh [8] [%]	%Inh [9] [%]	%Inh [10] [%]	%Inh [11] [%]	%Inh [12] [%]	%Inh [13] [%]	%Inh [14] [%]	%Inh [15] [%]	%Inh [16] [%]	%Inh [17] [%]	%Inh [18] [%]	%Inh [19] [%]	%Inh [20] [%]
Cl.NS(=O)(=O)c1cccc(Nc2cc(-c3ccc(F)cc3)n[nH]2)c1 [GW824645]	12	35	29	18	0	0	35	0	25	13	0	0	0	0	8	0	0	0	0	0
COC(=O)c1c(-c2ccccc2)c2cc(Br)ccc2c(=O)n1Cc1ccc(NC(=O)CCC(=O)O)cc1	16	0	0	0	0	21	0	26	0	0	0	21	0	0	0	12	36	0	5	5
Cc1ccc(-c2ccc3c(ccc4sc5c(c43)NC[C@@H](C)N=C5N(C)C)n2)cn1	0	0	0	0	0	0	0	0	0	0	0	0	0	0	0	0	0	0	0	0
CCC(=O)c1c(-c2ccccc2)c2cc(Cl)ccc2c(=O)n1Cc1ccc(C(=O)O)cc1	0	0	7	0	0	4	0	0	0	0	0	4	5	0	0	0	0	0	23	0
COc1cc(Nc2nccc(N3CCC(NC(=O)C4COc5ccccc5O4)C3)n2)cc(OC)c1OC (stereo not shown) [GSK1379761]	69	0	16	41	10	0	1	19	46	50	9	0	19	27	0	8	14	0	26	0
COc1cc(OC)cc(-c2cc3cnc(N)nc3nc2NC(=O)NC(C)(C)C)c1	0	36	0	0	0	5	0	0	0	0	11	19	0	100	0	15	15	0	6	7
CCS(=O)c1ccc(-c2coc3ccc(-c4nnc(C)o4)cc23)cc1 (stereo not shown)	0	10	15	2	7	0	0	3	0	11	5	11	0	0	0	15	8	0	0	5
CCCNC(=O)Nc1ccc(Oc2ncnc3ccn(C)c23)cc1	30	13	34	0	0	13	0	3	0	0	0	8	13	0	3	33	1	0	2	15
